Most compounds without a hit are left out; they make up all but 6.7% or so of the library.
T cruzi growth = T. cruzi proliferation inhibition. T. cruzi beta-gal in NIH3T3, GalScreen luminescence, 90 h. inhibition, % at 8.34 µM. 77,000 tested, 5.9% active. AID 624255;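 active = mean inhibition above about 93%, with at least 55% of replicates each passing it, limit read from the data, passing the limit was not always enough; inconclusive = only one of those two conditions holds; inactive = neither condition holds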
C diff growth = C. difficile growth inhibition; Clostridium difficile clinical isolate growth, OD600, 24 h; stronger effect = lower value; growth activity, negative = inhibition, % at 16 µg/mL (by protocol); 86,000 tested, 0.25% active; AID 1259249;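 active = mean growth activity at or below -80% and every replicate also at or below -80%; inconclusive = mean at or below -80% but some replicate above -80%; inactive = mean growth activity above -80%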
Pf Dd2 inh = P. falciparum Dd2 growth inhibition; SYBR Green, 72 h; stronger effect = lower value; activity change, % at 10 µM; 94,000 tested, 2.3% active; in the data active = activity change below about -80%; inconclusive = no clear call, values can overlap the other calls
A number is an active result; 0 = inactive; ? = inconclusive; - = not tested or not shown; ! = not confirmed by another sample.

SMILES	T cruzi growth	C diff growth	Pf Dd2 inh
C[C@@H]1CCCCO[C@H](CN(C)C(=O)Nc2ccccc2)[C@H](C)CN([C@@H](C)CO)C(=O)c2cc(NC(=O)C3CCCCC3)ccc2O1	0	0	0
C[C@@H]1CCCCO[C@H](CN(C)C(=O)Nc2ccc(F)cc2)[C@H](C)CN([C@H](C)CO)C(=O)c2cc(NS(=O)(=O)c3ccc(F)cc3)ccc2O1	0	0	-87.1
Cc1ccccc1-c1ccc(C2[C@@H]3CN(Cc4ccc5c(c4)OCO5)C[C@H]2N3)cc1 (stereo not given in full)	-	-94	0
C[C@H](CO)N1C[C@H](C)[C@@H](CN(C)Cc2ccc(C(=O)O)cc2)OCCCC[C@H](C)Oc2ccc(NC(=O)Nc3cccc4ccccc34)cc2C1=O	0	0	0
C[C@@H]1CN([C@@H](C)CO)C(=O)Cc2cc(NS(=O)(=O)c3ccc(Cl)cc3)ccc2O[C@H]1CN(C)Cc1ccc(C(=O)Nc2ccccc2N)cc1	0	0	0
C[C@H](CO)N1C[C@H](C)[C@H](CN(C)Cc2ccc(C(=O)Nc3ccccc3N)cc2)Oc2ccc(NS(=O)(=O)c3ccccc3)cc2CC1=O	0	0	-85
O=C(NCC[C@H]1CC[C@H](NC(=O)C2CC2)[C@@H](CO)O1)Nc1ccc(C(F)(F)F)cc1	0	-99	0
CN(C)CC(=O)N[C@@H]1CC[C@H](CC(=O)NCCN2CCCCC2)O[C@@H]1CO	0	0	0
O=C(C[C@@H]1CC[C@H]2[C@@H](COC[C@@H](O)CN2S(=O)(=O)c2cccc(F)c2)O1)Nc1ccc(-c2ccccc2)cc1	0	0	0
C[C@@H]1CCCCO[C@H](CN(C)C(=O)Nc2ccc(C(F)(F)F)cc2)[C@@H](C)CN([C@@H](C)CO)C(=O)c2cc(NS(=O)(=O)c3ccccc3)ccc2O1	0	0	-84.4
COc1ccc(-c2ccc3c(c2)O[C@H](CN(C)CC2CCOCC2)[C@@H](C)CN([C@@H](C)CO)S3(=O)=O)cc1	0	0	0
C[C@H]1CN([C@@H](C)CO)C(=O)CCCn2nncc2CO[C@@H]1CN(C)C(=O)Nc1ccc(C(F)(F)F)cc1	0	-	0
COc1cccc(S(=O)(=O)N(C)C[C@H]2Oc3ncc(C#CCN(C)C)cc3C(=O)N([C@@H](C)CO)C[C@@H]2C)c1	0	0	0
C[C@@H]1CN([C@H](C)CO)C(=O)c2cc(C#CCN(C)C)cnc2O[C@H]1CN(C)C(=O)Cc1cccnc1	0	0	0
COc1ccc(NC(=O)Nc2ccc3c(c2)C(=O)N([C@@H](C)CO)C[C@@H](C)[C@H](CN(C)Cc2ccc4c(c2)OCO4)OCCCC[C@H](C)O3)cc1	0	0	0
Cc1ccccc1S(=O)(=O)N1CCCCN2[C@H](CO)[C@@H](c3ccc(-c4cncnc4)cc3)[C@H]2C1	0	0	0
C[C@@H]1CN([C@H](C)CO)C(=O)c2cc(NC(=O)NC3CCCCC3)ccc2O[C@@H]1CN(C)Cc1ccc2c(c1)OCO2	0	0	0
C[C@@H]1CN([C@H](C)CO)C(=O)c2cccc(NC(=O)Nc3ccccc3)c2O[C@@H]1CN(C)Cc1ccc(C(=O)Nc2ccccc2N)cc1	0	0	-91
Cc1ccc(S(=O)(=O)Nc2ccc3c(c2)C(=O)N([C@@H](C)CO)C[C@H](C)[C@@H](CN(C)C(=O)Nc2ccc4c(c2)OCO4)OCCCC[C@@H](C)O3)cc1	-	0	-84.7
CN1CCN(C(=O)c2cc3c(c(-c4cccc(-c5ccc(C#N)cc5)c4)n2)[C@@H](CCO)N([S@](=O)C(C)(C)C)C3)CC1	0	-	0
C[C@H]1CN([C@@H](C)CO)C(=O)CCCn2nncc2CO[C@H]1CN(C)S(=O)(=O)c1cccc(F)c1	0	0	0
C[C@@H]1CN([C@@H](C)CO)C(=O)c2cc(NC(=O)NC3CCCCC3)ccc2O[C@@H](C)CCCCO[C@@H]1CN(C)S(=O)(=O)c1cccs1	0	0	-89
CN(C)CC(=O)Nc1ccc2c(c1)[C@@H]1C[C@@H](CC(=O)N3CCN(C)CC3)O[C@H](CO)[C@@H]1O2	0	0	0
COc1ccc2c3c([nH]c2c1)[C@H](CO)N(C(=O)Cc1ccccc1)CC31CCN(C(=O)Nc2ccccc2F)CC1	-	0	-91
CN(C)CC(=O)N[C@@H]1CC[C@@H](CCNC(=O)Nc2ccc(C(F)(F)F)cc2)O[C@H]1CO	0	-89	0
SMILES	T cruzi growth	C diff growth	Pf Dd2 inh
C[C@@H]1CCCCO[C@@H](CN(C)C(=O)Nc2cccc3ccccc23)[C@H](C)CN([C@@H](C)CO)C(=O)c2cc(NC(=O)c3ccccc3)ccc2O1	0	0	0
C[C@@H]1CN([C@H](C)CO)C(=O)Cc2cc(NC(=O)Nc3ccc4c(c3)OCO4)ccc2O[C@H]1CN(C)C(=O)NC1CCCCC1	0	0	0
COc1ccc(NC(=O)N2CC(=O)N3[C@H](C2)[C@H](c2ccc(Br)cc2)[C@@H]3CO)cc1	-	0	0
C[C@H](CO)N1C[C@H](C)[C@H](CN(C)C(=O)Nc2ccccc2)Oc2ncc(C#Cc3cccc(F)c3)cc2C1=O	0	0	0
COc1ccc(NC(=O)N(C)C[C@H]2OCc3ccccc3-c3c(n(C)c4ccccc34)C(=O)N([C@@H](C)CO)C[C@H]2C)c(OC)c1	0	0	-89
N#C[C@H]1[C@H](c2ccc(C#Cc3ccccc3F)cc2)[C@H](CO)N1C(=O)C1CCC1	0	0	0
CN(C[C@H]1[C@@H](c2ccccc2)[C@@H](CO)N1C(=O)C1CC1)C(=O)c1ccccn1	0	0	0
O=C(c1ccccn1)N1CC2(C1)[C@H](c1ccccc1)[C@@H](CO)N2C(=O)C1CC1	-	0	0
Cc1ccc(S(=O)(=O)N(C)C[C@@H]2OCCCC[C@@H](C)Oc3ccc(NS(=O)(=O)c4ccccc4)cc3C(=O)N([C@@H](C)CO)C[C@H]2C)cc1	0	0	0
COc1ccc2c3c([nH]c2c1)[C@H](CO)N(C(=O)Cc1ccccc1)CC31CN(C(=O)Cc2ccccc2)C1	-	0	-83
C[C@H](CO)N1C[C@H](C)[C@@H](CN(C)CC2CC2)Oc2ccc(NC(=O)Nc3cccc4ccccc34)cc2CC1=O	0	0	-86
C[C@@H]1CN([C@@H](C)CO)C(=O)Cc2cc(NS(C)(=O)=O)ccc2O[C@H]1CN(C)Cc1ccc(-c2ccccc2)cc1	0	0	0
C[C@H]1CN([C@@H](C)CO)C(=O)CCCn2nncc2CO[C@H]1CN(C)CC1CC1	0	-	0
Cc1noc(C)c1S(=O)(=O)Nc1ccc2c(c1)C(=O)N([C@@H](C)CO)C[C@H](C)[C@H](CN(C)S(=O)(=O)c1c(C)noc1C)O2	0	-	0
C[C@H](CO)N1C[C@H](C)[C@@H](CN(C)C(=O)Nc2ccc(C(F)(F)F)cc2)OCCCC[C@H](C)Oc2ccc(NC(=O)C3CCCCC3)cc2C1=O	0	0	-86
C[C@@H]1CN([C@H](C)CO)C(=O)c2cc(NC(=O)Nc3ccc(C(F)(F)F)cc3)ccc2O[C@@H](C)CCCCO[C@H]1CN(C)C(=O)Nc1ccc(C(F)(F)F)cc1	0	0	0
C[C@H]1CCCCO[C@H](CN(C)C(=O)Nc2ccc3c(c2)OCO3)[C@@H](C)CN([C@@H](C)CO)C(=O)c2cc(NC(=O)C3CCCCC3)ccc2O1	0	0	-89

From PubChem BioAssay
